# Results filed as inconclusive are left out. Activity calls are given as the source filed them. Calls come from the whole dose curve; as a rule, active = well fitted curve in the direction sought with a large enough effect; inconclusive = small, poorly fitted or top-dose-only effect, or another doubt; inactive = no such curve, though single readings can be large; an effect the other way counts as inactive or inconclusive.
# How the values were obtained:
# [1] = qHTS to identify inhibitors of the type 1 interferon - major histocompatibility complex class I in skeletal muscle: primary screen against the NCATS Mechanism Interrogation Plate v5.0 (MIPE) Libary (AID 1347411); note: nearly all actives have a fitted effect of over 65% in size; note: potency is the fitted concentration of half-maximal effect
# Outline: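 Seed engineered human myoblasts (HLA-B HiBit) in medium without dexamethasone containing 4 ng/ml IFN-beta; after 1 hr add compound titrations (top 46 uM final). Incubate 24 hrs at 37 C, lyse 10 min with HiBiT reagent, read luminescence.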
# [2] = qHTS for inhibitors of adenylyl cyclases using a fission yeast platform: a pilot screen against the NCATS LOPAC library (AID 1347410)
# Outline: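 Read-out: fbp1-GFP fluorescence by laser scanning cytometry (488 nm laser), a gain of signal when AC/cAMP-PKA signalling is inhibited. Strain CHP2027 expressing AC9, GNAS and PDE4D2; compounds at up to 57 µM; 18 h, 30C.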
# [3] = target: Calcium and integrin-binding protein 1 (Homo sapiens) (UniProt Q99828); test: Validation qHTS for Identification of Calcium Integrin Binding protein 1 (CIB1) Competitor (AID 1508618)
# Chain of Calcium and integrin-binding protein 1 (Homo sapiens) (Q99828 whole entry, looked up): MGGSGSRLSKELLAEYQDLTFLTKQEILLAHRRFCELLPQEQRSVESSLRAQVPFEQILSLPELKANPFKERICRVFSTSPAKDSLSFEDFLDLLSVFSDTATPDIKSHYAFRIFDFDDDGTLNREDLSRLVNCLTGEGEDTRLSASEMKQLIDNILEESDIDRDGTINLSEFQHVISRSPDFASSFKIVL
# Outline: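 In this qHTS validation, the LOPAC set (up to 114 uM) was tested for blocking CIB1 binding to a fluorescein-tagged alphaIIb peptide, with FP detection at 480/540 nm.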
# [4] = qHTS to identify inhibitors of the type 1 interferon - major histocompatibility complex class I in skeletal muscle: primary screen against the NCATS Pharmaceutical Collection (AID 1347407);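 note: luminescence of HiBiT knocked into endogenous HLA-B as interferon-induced MHC class I level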
# Outline: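 HLA-B HiBiT myoblasts, dexamethasone-free growth medium + 4 ng/ml IFN-b; compounds pinned 1 h after seeding, […] from 46 uM; 24 h, 37 C, 5% CO2; lytic HiBiT detection, 10 min RT, luminescence.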
# [5] = target: Protein phosphatase 1D (Homo sapiens) (UniProt O15297); test: RapidFire Mass Spectrometry qHTS Assay for Modulators of WT P53-Induced Phosphatase 1 (WIP1) (AID 1347424); note: series mostly up to about 63 µM
# Chain of Protein phosphatase 1D (Homo sapiens) (O15297 whole entry, looked up): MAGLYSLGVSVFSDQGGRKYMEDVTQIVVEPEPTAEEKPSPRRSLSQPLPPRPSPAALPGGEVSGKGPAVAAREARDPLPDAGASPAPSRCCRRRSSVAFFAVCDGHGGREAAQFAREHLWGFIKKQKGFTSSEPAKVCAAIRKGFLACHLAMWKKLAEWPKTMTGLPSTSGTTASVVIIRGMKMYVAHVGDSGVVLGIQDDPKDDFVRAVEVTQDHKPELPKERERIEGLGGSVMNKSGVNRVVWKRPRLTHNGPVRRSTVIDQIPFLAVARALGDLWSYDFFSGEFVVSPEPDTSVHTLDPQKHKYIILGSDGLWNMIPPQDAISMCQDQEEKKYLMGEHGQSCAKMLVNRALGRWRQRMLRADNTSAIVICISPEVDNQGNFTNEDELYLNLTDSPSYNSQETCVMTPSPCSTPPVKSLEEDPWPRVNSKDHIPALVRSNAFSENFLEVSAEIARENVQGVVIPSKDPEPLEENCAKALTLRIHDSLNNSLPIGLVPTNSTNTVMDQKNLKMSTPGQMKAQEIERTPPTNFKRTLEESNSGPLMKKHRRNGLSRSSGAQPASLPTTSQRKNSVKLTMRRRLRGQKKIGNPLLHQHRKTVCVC
# Outline: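 RapidFire MS readout of dephosphorylated VEPPL-S-QETFS product, with 1 uM isotope-labelled peptide standard. Reaction: 10 nM WIP1, 2 uM phosphopeptide substrate, 5 min, room temperature, after 1 h compound preincubation; stopped with 0.5% formic acid.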
# [6] = target: Protein phosphatase 1D (Homo sapiens) (UniProt O15297); test: Rhodamine-PBP qHTS Assay for Modulators of WT P53-Induced Phosphatase 1 (WIP1) (AID 1347425)
# Outline: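 Steps: enzyme with Rh-PBP sensor and compounds, room-temperature incubation of 1 hr, baseline read, addition of VEPPL-pS-QETFS (10 uM final), kinetic fluorescence reads at 525/598 nm. Activity equals final minus baseline signal.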
# [7] = Primary qHTS for inhibitors of La Crosse Virus (LACV) - induced cell death in SH-SY5Y cells (AID 1508616);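 note: top concentration of the series differs between compounds; higher means more rescue of cells from virus-induced death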
# Outline: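 SH-SY5Y, 6000 cells/well; cpd via pin tool in DMSO; LACV 0.01 MOI; 6 d 37C 5% CO2; ATPLite, 5 min RT; luminescence normalized to ±virus DMSO controls.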
# [8] = DH5-alpha competent E. coli microbial cell viability qHTS against the NCATS CANVASS Library (AID 1347377)
# Outline: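 Bacteria were dispensed at 0.2 OD, then compounds were pin-transferred. Plates were incubated overnight at 37C, after which BacTiter-Glo was added and luminescence measured 20 min later.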
# [9] = qHTS for H2AX Agonists against the NCATS CANVASS Library (AID 1347378); conditions: CHO-K1 H2AX phosphorylation, HTRF TR-FRET, 3 h; note: potency is the fitted concentration of half-maximal effect
# Outline: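 TR-FRET readout (ex 320 nm, em 665/620 nm ratio) of phospho-H2AX (S139) in CHO-K1 lysates. Cells treated 3 hr at 37C with compound titration, 0.76% DMSO; lysis 30 min, antibody detection 24 hr at RT.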
# [10] = qHTS for Inflammasome Signaling Inhibitors: IL-1-beta AlphaLISA screen against the NCATS CANVASS Library (AID 1347379); conditions: THP-1 LPS/ATP, IL-1B AlphaLISA secretion, 16 h;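 note: human THP-1 cells primed with LPS then triggered with ATP; secreted IL-1B measured as AlphaLISA emission at 615 nm; potency is the fitted concentration of half-maximal effect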
# Outline: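 Secreted IL-1B from human THP-1 cells quantified by AlphaLISA 16 hr after compound addition (final up to 57.5 uM). A 1 hr compound pretreatment preceded inflammasome activation with 250 ng/mL LPS plus 1.25 mM ATP (final).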
# [11] = Inflammasome Signaling qHTS Counterscreen: IL-1-beta AlphaLISA counterscreen against the NCATS CANVASS Library (AID 1347381);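 note: cell-free check with purified IL-1β in medium and no THP-1 cells; series mostly up to about 57 µM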
# Outline: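 Purified IL-1-beta (4 pg/well) + compound, 11-pt conc. series; acceptor beads 6 ug/mL + biotin-Ab 0.6 nM final, 1 h RT; SA-donor 24 ug/ml final, 30 min dark RT; read ex 680/em 615.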
# [12] = qHTS assay for small molecule disruptors of mitochondrial membrane potential screened against the NCATS CANVASS Library (AID 1347389); conditions: HepG2 mitochondrial membrane potential, m-MPI red/green ratio, 1.5 h; note: potency is the fitted concentration of half-maximal effect; nearly all actives have a fitted effect of over 60% in size
# Outline: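 Mitochondrial depolarization in HepG2 cells is scored as a falling aggregate-to-monomer fluorescence ratio after 1 hr compound exposure and 30 min staining with Mito-MPS dye at 37C, each compound tested as an 11-point titration.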
# [13] = Secretion counterscreen for inhibitors of the SERCaMP assay screened against the NCATS CANVASS Library (AID 1347390); conditions: SH-SY5Y constitutive GLuc secretion, luminescence, 20 h;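 note: light from luciferase secreted into medium read as a measure of general secretion; potency is the fitted concentration of half-maximal effect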
# Outline: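 Luminescence from constitutively secreted GLuc in SH-SY5Y-GLuc STOP cells, read after coelenterazine addition, served as read-out. Compounds tested 0.001 - 77 uM for 20 h at 37C; Brefeldin A as positive control.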
# [14] = qHTS for activators of Nrf2/ARE signaling pathway screened against the NCATS CANVASS Library (AID 1347391); conditions: ARE-bla HepG2, beta-lactamase reporter, 16 h; note: potency is the fitted concentration of half-maximal effect; nearly all actives have a fitted effect of over 60% in size
# Outline: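 Beta-lactamase reporter signal, read as 460 and 530 nm emission under 405 nm excitation after 2 h CCF4 loading, reflected ARE activation in HepG2 cells treated 16 h with an 11-point series.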
# [15] = qHTS for inhibitors of ER calcium dysfunction: SERCaMP assay screened against the NCATS CANVASS Library (AID 1347393); conditions: SH-SY5Y GLuc-SERCaMP secretion, thapsigargin, luminescence; note: potency is the fitted concentration of half-maximal effect; nearly all actives have a fitted effect of over 40% in size
# Outline: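 SH-SY5Y GLuc-SERCaMP, 1000 cells/well, 4 h attach; cpd 16 h, 37C/5% CO2; thapsigargin (added as 6x 600 nM) 4 h; coelenterazine; luminescence. Reduced reporter release = ER Ca stabilization.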
# [16] = Vero-766 cells viability qHTS against the NCATS CANVASS Library: Counterscreen for Zika virus inhibition assay (AID 1347394); conditions: Vero 766 viability, CellTiter-Glo luminescence, 72 h; note: potency is the fitted concentration of half-maximal effect; nearly all actives have a fitted effect of over 60% in size
# Outline: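 CellTiter-Glo luminescence, lower signal indicating cytotoxicity. Vero 766 cells without Zika virus, 1000 cells/well, plated overnight, then treated 72 h at 37C across an 11-point series.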
# [17] = qHTS for inhibitors of Wild type Zika virus screened against the NCATS CANVASS Library (AID 1347396);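 note: ATP luminescence of surviving cells so rescue from viral cell killing; series mostly up to about 46 µM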
# Outline: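 Using ATP-based luminescence (CellTiter Glo), this screen scores rescue of Vero 766 cells from wild-type Zika killing at 72 h post-infection. Compounds are tested in a concentration series.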
# [18] = Viability qHTS for inhibitors of the SERCaMP assay screened against the NCATS CANVASS Library (AID 1347400); conditions: SH-SY5Y SERCaMP cells viability, CellTiter-Glo, 48 h; note: potency is the fitted concentration of half-maximal effect; nearly all actives have a fitted effect of over 70% in size
# Outline: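 Seed SH-SY5Y-GLuc SERCaMP MJH297 cells at 1000 per well, incubate 4 h, add compounds across an 11-point range, incubate 48 h at 37C, then add CellTiter-Glo and read luminescence.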
# [19] = Redox Reaction Profiling qHTS: Assay Interference Panel against the NCATS CANVASS Library (AID 1347401)
# Outline: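 Fluorescence read-out (525 nm excitation, 598 nm emission) at time zero and after 15 min in the dark tracked resorufin formation. Mix: 5 uM resazurin, 200 uM DTT, HEPES pH 7.3 buffer with NaCl.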
smiles,measurement,setting,value
COCCN1CCN(Cc2ccc(-c3n[nH]c4c3C(=O)c3c(NC(=O)NN5CCOCC5)cccc3-4)cc2)CC1,Potency,[1],0.208 µM (active)
CO[C@H]1C[C@@H]2CC[C@@H](C)[C@@](O)(O2)C(=O)C(=O)N2CCCC[C@H]2C(=O)O[C@H]([C@H](C)C[C@@H]2CC[C@@H](OP(C)(C)=O)[C@H](OC)C2)CC(=O)[C@H](C)/C=C(\C)[C@@H](O)[C@@H](OC)C(=O)[C@H](C)C[C@H](C)/C=C/C=C/C=C/1C,Potency,[1],18.6 µM (active)
COc1ccc(N(C)c2nc(C)nc3ccccc23)cc1,Potency,[1],inactive
COCCOc1ccc(N2CCN(CCn3ncc4c3nc(N)n3nc(-c5ccco5)nc43)CC2)cc1,Potency,[1],inactive
CCCCNc1ncc2c(-c3ccc(CN4CCN(C)CC4)cc3)cn(C3CCC(O)CC3)c2n1 (stereo not given),Potency,[1],9.3 µM (active)
Cc1[nH]nc(C(F)(F)F)c1Cc1sc2c(c1C(=O)N1C[C@](C)(O)CO1)c(=O)n(C)c(=O)n2C(C)C,Potency,[1],inactive
CCNCc1nc2c(N)nc3ccccc3c2n1CC(C)(C)O,Potency,[1],inactive
CC[C@]1(O)CC2CN(CCc3c([nH]c4ccccc34)[C@@](C(=O)OC)(c3cc4c(cc3OC)N(C)[C@H]3[C@@](O)(C(=O)OC)[C@H](OC(C)=O)[C@]5(CC)C=CCN6CC[C@]43[C@@H]65)C2)C1 (stereo not given in full),outcome,[2],inactive
same,outcome,[3],inactive
CCOc1cc2ncc(C#N)c(Nc3ccc(F)c(Cl)c3)c2cc1NC(=O)/C=C/CN(C)C,Potency,[1],2.62 µM (active)
Nc1ccccc1N,outcome,[4],inactive
same,Potency,[5],inactive
same,outcome,[6],inactive
Cc1ccc(-c2ccc3c(ccc4sc5c(c43)NC[C@@H](C)NC5=O)n2)cn1,Potency,[1],18.6 µM (active)
CN1CCN(c2ccc(C(=O)Nc3n[nH]c4ccc(Cc5cc(F)cc(F)c5)cc34)c(NC3CCOCC3)c2)CC1,Potency,[1],16.5 µM (active)
c1cc(Nc2cc(C3CC3)[nH]n2)nc(Nc2ccc3nc[nH]c3c2)n1,Potency,[1],1.31 µM (active)
O=C(/C=C/c1cccc(S(=O)(=O)Nc2ccccc2)c1)NO,Potency,[1],2.34 µM (active)
CCOc1cc(C(=O)N2CCC(N3CCN(C)CC3)CC2)ccc1Nc1ncc2c(n1)N(C1CCCC1)c1ccccc1C(=O)N2C,Potency,[1],23.4 µM (active)
NC[C@@](O)(c1ccc(Cl)cc1)c1ccc(-c2cn[nH]c2)cc1,Potency,[1],7.39 µM (active)
O=C(O)c1c(O)c(-c2ccccc2)nc2ccccc12,outcome,[4],inactive
same,Potency,[5],inactive
same,outcome,[6],inactive
same,outcome,[7],inactive
C=C1C(=O)O[C@H]2[C@H]1CC/C(C)=C/CC[C@@]1(C)O[C@@H]21,outcome,[8],inactive
same,Potency,[9],4.86 µM (active)
same,Potency,[10],5.44 µM (active)
same,outcome,[11],inactive
same,Potency,[12],20.9 µM (active)
same,Potency,[13],15.3 µM (active)
same,Potency,[14],2.09 µM (active)
same,Potency,[15],1.72 µM (active)
same,Potency,[16],29.5 µM (active)
same,outcome,[17],inactive
same,Potency,[18],13.5 µM (active)
same,outcome,[19],inactive
